Measured values reported in PubChem BioAssay.

system: Human papillomavirus type 1a protein E7 (residues 44-93); assay: small molecules binding HPV E7 44-93 – biochemical, small-molecule microarray, residues 44-93, 635 nm fluorescence, primary screen (AID 1108); conditions: fluorescence 635 nm, higher = more signal;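 further: E7 fragment applied at 1 µg/mL in TBST for 1 h at 4 C; score combines spot fluorescence with its signal to noise ratio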

SMILES | composite z-score
CCCN1C(=O)[C@@]2(CCC(=O)OC(C)(C)C)N=C(c3ccc(OCCCO)cc3)O[C@H]2c2ccccc21 | 1.11
O=C(O)[C@H]1C[C@H]2C(=O)NCC(=O)N2[C@H]1c1ccc(O)cc1 | -0.008
CC(C)c1ccc(NN2C(C(O)c3ccc(N(C)C)cc3)C=CC3C(=O)N(c4ccccc4)C(=O)C32)cc1 (configuration not stated) | 1.42
CCC[C@@H]1C=C(C(=O)O)[C@H](c2ccc(C)cc2)N1S(=O)(=O)c1ccc(C)cc1 | 1.36
CC(C)c1ccc(NN2C(C(O)c3c(F)cccc3Cl)C=CC3C(=O)N(c4ccccc4)C(=O)C32)cc1 (configuration not stated) | 1.23
CC(C)=CCCC(C)=CC(O)C1C=CC2C(=O)N(c3ccccc3)C(=O)C2N1Nc1ccccc1 (configuration not stated) | 0.704
COCC1=C2[C@@H](CCc3ccccc3)OB(O)C[C@@H]2[C@@H]2C(=O)N(Cc3ccccc3)C(=O)[C@@H]2C1 | -0.0734
COC(=O)[C@@]1(Cc2ccc(OC)cc2)[C@H]2c3cc(C(=O)N4CCCC4)n(CCc4c[nH]c5cc(F)ccc45)c3C[C@H]2CN1C(=O)c1ccccc1 | 0.991
CC(C)N1CC=CC23O[C@@H]4C=CCOC(=O)[C@@H]4[C@H]2C(=O)N(CCO)[C@@H]3C1=O (some centres not stated) | 0.723
COC(=O)C(CC#Cc1ccc2c(c1)[C@]1(C(=O)N2)[C@H](c2ccc(OCCO)cc2)N2[C@H](c3ccccc3)[C@H](c3ccccc3)OC(=O)[C@H]2[C@@H]1C(=O)NC[C@H](O)c1ccccc1)C(=O)OC | 1.17
CC(C)NC(=O)[C@@]1(Cc2ccccc2I)c2ccccc2C(=O)N(Cc2ccccc2)[C@H]1c1ccc(CO)cc1 | 0.997
CCOC(=O)C[C@H]1[C@H](OC(=O)Cc2ccc3c(c2)OCO3)[C@@H](NC(=O)c2ccc(-c3ccccc3)cc2)c2cc(OCCCO)ccc2N1C(=O)c1ccccc1 | 1.06
CC(c1ccccc1)C(O)C1C=CC2C(=O)NC(=O)C2N1Nc1ccccn1 (configuration not stated) | 1.35
COc1ccc(C#Cc2ccc3c(c2)[C@]2(C(=O)N3)[C@H](c3ccc(O)cc3)N3[C@H](c4ccccc4)[C@H](c4ccccc4)OC(=O)[C@H]3[C@@H]2C(=O)NC[C@H](O)c2ccccc2)cc1 | 1.33
O=C1O[C@H](c2ccccc2)[C@H](c2ccccc2)N2[C@H]1[C@@H](C(=O)O)[C@]1(C(=O)Nc3ccc(C#CC4(O)CCCCCC4)cc31)[C@H]2c1ccc(OCCO)cc1 | 1.5
NCCCCCCNC(=O)[C@H]1C[C@H]2C(=O)NCC(=O)N2[C@H]1c1cccc(OCCO)c1 | 0.298
C=CCOC(=O)[C@H]1[C@@H]2C(=O)O[C@@H](c3ccccc3)[C@@H](c3ccccc3)N2[C@@H](c2ccc(OCCOC(=O)[C@@H]3C[C@@H]4C(=O)NCC(=O)N4[C@@H]3c3ccc(O)cc3)cc2)[C@]12C(=O)Nc1ccccc12 | 0.919
[N-]=[N+]=Nc1ccccc1C[C@]1(C(=O)NCCN2CCOCC2)N=C(c2ccc(OCCCO)cc2)O[C@H]1c1ccccc1 | 1.03
CC(C)N1C(=O)C[C@@](C(=O)NCc2ccccc2)(c2ccc([N+](=O)[O-])cc2)[C@H]1c1ccc(CO)cc1 | 1.37
O=C1OCCC/C=C\[C@H]2OC34C=CCN(Cn5nnc6ccccc65)C(=O)[C@H]3N(CCCCCO)C(=O)[C@@H]4C12 (some centres not stated) | -0.921
NCCCCCNC(=O)[C@H]1C[C@H]2C(=O)NCC(=O)N2[C@H]1c1cccc(OCCO)c1 | 1.34
CN1C=C(C(=O)OCCS(C)(=O)=O)C(C(=O)OCCS(C)(=O)=O)=CC(CCCO)=CC1C1CC1 (configuration not stated) | 0.117
COCCOC(=O)N1C(=O)[C@@]2(c3cc(C#CC4=CCCCC4)ccc31)[C@H](C(=O)NC[C@H](O)c1ccccc1)[C@H]1C(=O)O[C@H](c3ccccc3)[C@H](c3ccccc3)N1[C@@H]2c1ccc(O)cc1 | 1.38
CCCCCCCCCCC(O)C1C=CC2C(=O)N(Cc3ccccc3)C(=O)C2N1n1cnnc1 (configuration not stated) | 1.37
Cc1ccccc1C(O)C1C=CC2C(=O)N(C)C(=O)C2N1N1CCCCC1 (configuration not stated) | 1.05
CC(=O)NCCCC[C@@H]1NC(=O)[C@@H]2C[C@H](C(=O)NCCCCCCNC(=O)CS)[C@H](c3ccc(O)cc3)N2C1=O | 1.07
C=CCOC(=O)[C@H]1[C@@H]2C(=O)O[C@@H](c3ccccc3)[C@@H](c3ccccc3)N2[C@@H](c2ccc(OCCOC(=O)[C@@H]3C[C@@H]4C(=O)N5CCC[C@H]5C(=O)N4[C@@H]3c3ccc(O)cc3)cc2)[C@]12C(=O)Nc1ccccc12 | 1.4
